Laboratory results: ChEMBL document CHEMBL4513139, “CO-ADD screening of University of Strathclyde (UK) compounds”
Potency and affinity values are given separately.

Assays:
[1] = test system: Klebsiella pneumoniae; details: Concentration 32 ug.mL-1; ASSAY_TEST Inhibition of Bacterial Growth; detection method Absorption (OD600); MEDIA CAMHB; plate type 384well; NBS; CORNING #3640; time 18 hr
[2] = test system: Candida albicans; details: 32 ug/mL
[3] = test system: Cryptococcus neoformans; details: Concentration 32 ug.mL-1; ASSAY_TEST Inhibition of Fungal Growth; detection method Resazurin; Absorption (OD600-OD570); plate type 384well; NBS; CORNING #3640

Row | SMILES | Inhibition [1] | Inhibition [2] | Inhibition [3]
1 | Cc1ncc(Cn2cc(CCCN)nn2)c(N)n1.Cl | -8.29% | 3.42% | -41.75%
2 | CC(C)CCc1sc(NC(=O)c2cc(NC(=O)c3cc(NC(=O)c4ccc(C(=O)O)cc4)cn3C)cn2C)nc1C(=O)NCCCN(C)C.O=C(O)C(F)(F)F | -0.94% | 8.07% | -119.21%
3 | COCCOC1CCN(C(=O)c2cc(NC(=O)c3cc(NC(=O)c4ccc(/C=C/c5ccc(OC)cc5)cc4)cn3C)cn2C)CC1.O=S(=O)(O)O | 1.91% | 3.1% | 97.19%
4 | CCOC(=O)c1cc(NC(=O)c2cc(NC(=O)c3nc(N)sc3CCC(C)C)cn2C)cn1C | 9.93% | 2.98% | -84.96%
5 | COc1ccc(/C=C(/C(=O)Nc2cc(C(=O)Nc3cc(C(=O)NCCCN(C)C)n(C)c3)n(C)c2)c2ccc(OC)cc2)cc1.O=C(O)C(F)(F)F | 4.2% | 1.83% | -5.3%
